In PubChem BioAssay AID1159580 (chemical genetic matrix, 2015):
In all, about 5,500 compounds went through this assay and about 2,000 (36%) were called active. About 18% were inconclusive and are not listed. Cut-off read from the data, not from the text of the source: active = normalized growth mostly below about 0.91 (no sharp cut-off); inconclusive = no clear call, values can overlap the other calls; inactive = mostly above about 0.92. The list shows a part of the results.

Test: chemical genetic growth profiling, strain panel (AID 1159580);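 note: tested at 20 µM; growth read once vehicle control cultures reached saturation at 30 °C; 1 = growth at the plate median or of vehicle wells; lower values mean less growth of the strain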
Settings: growth OD
[1] = S. cerevisiae deletion strains, locus YAL013W, strain DEP1, hits give low values
[2] = S. cerevisiae deletion strains, locus YBR229C, strain ROT2, hits give low values
[3] = S. cerevisiae deletion strains, locus YDL101C, strain DUN1, hits give low values
[4] = S. cerevisiae deletion strains, locus YDL134C, strain PPH21, hits give low values
[5] = S. cerevisiae deletion strains, locus YDR150W, strain NUM1, hits give low values
[6] = S. cerevisiae deletion strains, locus YEL061C, strain CIN8, hits give low values
[7] = S. cerevisiae deletion strains, locus YGR078C, strain PAC10, hits give low values
[8] = S. cerevisiae deletion strains, locus YHR030C, strain SLT2, hits give low values
[9] = S. cerevisiae deletion strains, locus YJR043C, strain POL32, hits give low values
[10] = S. cerevisiae deletion strains, locus YJR075W, strain HOC1, hits give low values
[11] = S. cerevisiae deletion strains, locus YLR039C, strain RIC1, hits give low values
[12] = S. cerevisiae deletion strains, locus YLR262C, strain YPT6, hits give low values
[13] = S. cerevisiae deletion strains, locus YMR263W, strain SAP30, hits give low values
[14] = S. cerevisiae deletion strains, locus YMR307W, strain GAS1, hits give low values
[15] = S. cerevisiae deletion strains, locus YNL153C, strain GIM3, hits give low values
[16] = S. cerevisiae deletion strains, locus YNL322C, strain KRE1, hits give low values
[17] = S. cerevisiae deletion strains, locus YPL055C, strain LGE1, hits give low values
[18] = S. cerevisiae deletion strains, locus YPL241C, strain CIN2, hits give low values

Measured: normalized growth

COc1cc(C2Nc3cccc4cccc(c34)N2)cc(OC)c1OC
inactive: [1] 0.962 | [2] 1.01 | S. cerevisiae deletion strains, locus YCL061C, strain MRC1, hits give low values 1.02 | [3] 1.05 | [4] 0.985 | [5] 1.04 | [6] 0.925 | [7] 1.02 | [8] 0.729 | S. cerevisiae deletion strains, locus YHR087W, strain rtc3, hits give low values 1.01 | S. cerevisiae deletion strains, locus YJL187C, strain SWE1, hits give low values 0.992 | [9] 1.01 | [10] 1.07 | S. cerevisiae deletion strains, locus YLR058C, strain SHM2 (second series), hits give low values 1 | S. cerevisiae deletion strains, locus YLR085C, strain ARP6, hits give low values 0.881 | S. cerevisiae deletion strains, locus YML094W, strain GIM5, hits give low values 0.883 | S. cerevisiae deletion strains, locus YMR219W, strain ESC1, hits give low values 1 | [13] 0.996 | [15] 1.02 | S. cerevisiae deletion strains, locus YNL298W, strain CLA4 (second series), hits give low values 0.877 | [16] 1 | [17] 0.945 | S. cerevisiae deletion strains, locus YPR135W, strain CTF4, hits give low values 0.952
active: [11] 0.751 | [12] 0.808 | [14] 0.661 | S. cerevisiae deletion strains, locus YNR030W, strain Alg12, hits give low values 0.736 | [18] 0.403

COc1cc2cccc(OC)c(=O)c2c(OC)c1OC
inactive: [1] 1.01 | S. cerevisiae deletion strains, locus YBR021W, strain FUR4, hits give low values 0.994 | [2] 1.01 | S. cerevisiae deletion strains, locus YCL029C, strain bik1, hits give low values 1.02 | S. cerevisiae deletion strains, locus YDL035C, strain GPR1, hits give low values 1.02 | S. cerevisiae deletion strains, locus YDL074C, strain BRE1, hits give low values 1 | [3] 1.01 | [4] 1.01 | S. cerevisiae deletion strains, locus YDL185W, strain tfp1, hits give low values 1.01 | S. cerevisiae deletion strains, locus YDL192W, strain arf1, hits give low values 1.03 | S. cerevisiae deletion strains, locus YDR101C, strain arx1, hits give low values 0.991 | [5] 1.02 | S. cerevisiae deletion strains, locus YDR162C, strain NBP2, hits give low values 1.02 | S. cerevisiae deletion strains, locus YDR318W, strain mcm21, hits give low values 1.03 | S. cerevisiae deletion strains, locus YDR388W, hits give low values 1.01 | S. cerevisiae deletion strains, locus YDR502C, strain sam2, hits give low values 0.989 | [6] 1.01 | S. cerevisiae deletion strains, locus YER110C, hits give low values 1.02 | S. cerevisiae deletion strains, locus YER155C, strain BEM2, hits give low values 1 | S. cerevisiae deletion strains, locus YER167W, strain BCK2, hits give low values 1.03 | S. cerevisiae deletion strains, locus YGL078C, strain dbp3, hits give low values 1 | S. cerevisiae deletion strains, locus YGL086W, strain mad1, hits give low values 1.03 | S. cerevisiae deletion strains, locus YGL248W, strain PDE1, hits give low values 1.01 | [7] 0.998 | S. cerevisiae deletion strains, locus YGR135W, strain pre9, hits give low values 0.982 | S. cerevisiae deletion strains, locus YGR229C, strain SMI1, hits give low values 0.994 | S. cerevisiae deletion strains, locus YGR252W, strain gcn5, hits give low values 0.988 | [8] 1.01 | S. cerevisiae deletion strains, locus YHR079C, strain IRE1 (second series), hits give low values 1 | S. cerevisiae deletion strains, locus YHR094C, strain hxt1, hits give low values 1.01 | S. cerevisiae deletion strains, locus YHR129C, strain ARP1, hits give low values 1 | S. cerevisiae deletion strains, locus YHR200W, strain rpn10, hits give low values 1.01 | S. cerevisiae deletion strains, locus YIL066C, strain RNR3, hits give low values 1.02 | S. cerevisiae deletion strains, locus YIL073C, strain SPO22, hits give low values 1.06 | S. cerevisiae deletion strains, locus YIL125W, strain kgd1, hits give low values 1.02 | S. cerevisiae deletion strains, locus YIR030C, strain dcg1, hits give low values 1.01 | S. cerevisiae deletion strains, locus YJL095W, strain BCK1, hits give low values 1 | S. cerevisiae deletion strains, locus YJL134W, strain LCB3, hits give low values 1.01 | S. cerevisiae deletion strains, locus YJL168C, strain set2, hits give low values 1.01 | S. cerevisiae deletion strains, locus YJL187C, strain SWE1 (second series), hits give low values 0.996 | [9] 0.999 | [10] 1 | S. cerevisiae deletion strains, locus YKL009W, strain mrt4, hits give low values 1.03 | S. cerevisiae deletion strains, locus YKL068W, hits give low values 1.01 | S. cerevisiae deletion strains, locus YKL085W, strain MDH1 (second series), hits give low values 1.02 | S. cerevisiae deletion strains, locus YKL085W, strain MDH1, hits give low values 1.02 | S. cerevisiae deletion strains, locus YKL190W, strain CNB1, hits give low values 1.01 | S. cerevisiae deletion strains, locus YKR001C, strain vps1, hits give low values 1.01 | [11] 1.09 | S. cerevisiae deletion strains, locus YLR058C, strain SHM2, hits give low values 1.01 | S. cerevisiae deletion strains, locus YLR102C, strain apc9, hits give low values 1.01 | [12] 1.09 | S. cerevisiae deletion strains, locus YLR268W, strain sec22, hits give low values 0.99 | S. cerevisiae deletion strains, locus YLR330W, strain CHS5, hits give low values 1.01 | S. cerevisiae deletion strains, locus YLR342W, strain FKS1 (second series), hits give low values 1.05 | S. cerevisiae deletion strains, locus YLR371W, strain rom2, hits give low values 1.01 | S. cerevisiae deletion strains, locus YLR418C, strain cdc73, hits give low values 0.945 | S. cerevisiae deletion strains, locus YML016C, strain PPZ1, hits give low values 1.01 | S. cerevisiae deletion strains, locus YML032C, strain rad52, hits give low values 1.03 | S. cerevisiae deletion strains, locus YML124C, strain tub3, hits give low values 1.01 | S. cerevisiae deletion strains, locus YMR078C, strain ctf18, hits give low values 1.02 | S. cerevisiae deletion strains, locus YMR223W, strain ubp8, hits give low values 1.01 | [13] 0.996 | [14] 0.966 | S. cerevisiae deletion strains, locus YNL067W, strain RPL9B, hits give low values 0.992 | S. cerevisiae deletion strains, locus YNL128W, strain TEP1, hits give low values 1 | [15] 0.977 | S. cerevisiae deletion strains, locus YNL233W, strain BNI4, hits give low values 0.977 | S. cerevisiae deletion strains, locus YNL250W, strain rad50, hits give low values 1.01 | S. cerevisiae deletion strains, locus YNL271C, strain bni1, hits give low values 1.01 | S. cerevisiae deletion strains, locus YNL298W, strain CLA4, hits give low values 1.02 | S. cerevisiae deletion strains, locus YNL307C, strain MCK1, hits give low values 1.03 | [16] 1.02 | S. cerevisiae deletion strains, locus YNR052C, strain pop2, hits give low values 1.01 | S. cerevisiae deletion strains, locus YOL006C, strain TOP1, hits give low values 1.01 | S. cerevisiae deletion strains, locus YOL012C, strain htz1 0.97 | S. cerevisiae deletion strains, locus YOL147C, strain pex11, hits give low values 1.01 | S. cerevisiae deletion strains, locus YOR061W, strain CKA2, hits give low values 1.02 | S. cerevisiae deletion strains, locus YOR069W, strain VPS5, hits give low values 1.01 | S. cerevisiae deletion strains, locus YOR136W, strain idh2, hits give low values 1.02 | S. cerevisiae deletion strains, locus YOR144C, strain elg1, hits give low values 1.01 | S. cerevisiae deletion strains, locus YOR184W, strain ser1, hits give low values 1.04 | S. cerevisiae deletion strains, locus YOR316C, strain cot1, hits give low values 1.01 | [17] 0.984 | [18] 1.01 | S. cerevisiae deletion strains, locus YPR119W, strain clb2, hits give low values 1.01 | S. cerevisiae deletion strains, locus YPR141C, strain kar3, hits give low values 1.03 | S. cerevisiae deletion strains, locus YPR163C, strain tif3, hits give low values 1.01 | S. cerevisiae deletion strains, locus YPR167C, strain met16, hits give low values 1.01 | S. cerevisiae deletion strains, strain wtn01, hits give low values 0.992 | S. cerevisiae strains, strain wild type, hits give low values 1.01
